The results in this text go back to article PMC7862700, “An all-to-all approach to the identification of sequence-specific readers for epigenetic DNA modifications on cytosine”.

What all share (test): DAPPL (digital affinity profiling via proximity ligation, sequencing); 10 mM Tris-HCl pH 7.5, 50 mM NaCl, 1 mM DTT, 4% glycerol, room temperature, 30 min; GST-TFs on glutathione beads, 16-mer random dsDNA library, 0.1% formaldehyde crosslink after washing; high values mean tight binding
Conditions in all cases: protein: recombinant; tags: N-terminal GST; dsDNA, one strand shown

Experiment [1] deals with T1, FLI1 (Homo sapiens, UniProt Q01543 1-452).
T1 sequence: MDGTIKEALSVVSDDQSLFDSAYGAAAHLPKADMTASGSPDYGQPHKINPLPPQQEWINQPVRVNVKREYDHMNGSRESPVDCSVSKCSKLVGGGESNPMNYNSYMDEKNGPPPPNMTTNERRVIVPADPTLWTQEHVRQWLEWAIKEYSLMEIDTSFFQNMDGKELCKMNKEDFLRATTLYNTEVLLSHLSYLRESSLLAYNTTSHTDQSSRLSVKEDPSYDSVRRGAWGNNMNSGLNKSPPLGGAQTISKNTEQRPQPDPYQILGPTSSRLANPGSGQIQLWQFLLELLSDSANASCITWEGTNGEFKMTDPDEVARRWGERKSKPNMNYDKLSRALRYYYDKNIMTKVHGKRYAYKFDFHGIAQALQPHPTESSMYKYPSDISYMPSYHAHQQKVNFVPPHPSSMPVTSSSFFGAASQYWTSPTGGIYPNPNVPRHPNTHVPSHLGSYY
The gist of the method: (§1)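 After expression in yeast as GST fusions, human transcription factors were bound to glutathione beads, DNA-barcoded and mixed with a tag-only sample. The pools were incubated with 200 nmole of a 16-mer random double-stranded DNA library in Tris/NaCl/DTT/glycerol buffer (30 min, room temperature), washed and crosslinked with 0.1% formaldehyde. Proximity ligation with BsaI/T4 ligase ran for 1 h at 37 °C, before PCR amplification and sequencing on an Illumina NextSeq500. Binding signal is a hexamer's read frequency for a factor divided by its frequency for the tag-only sample.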

The target in experiment [2] is T2, ELK1 (Homo sapiens, UniProt P19419 1-428).
T2 sequence: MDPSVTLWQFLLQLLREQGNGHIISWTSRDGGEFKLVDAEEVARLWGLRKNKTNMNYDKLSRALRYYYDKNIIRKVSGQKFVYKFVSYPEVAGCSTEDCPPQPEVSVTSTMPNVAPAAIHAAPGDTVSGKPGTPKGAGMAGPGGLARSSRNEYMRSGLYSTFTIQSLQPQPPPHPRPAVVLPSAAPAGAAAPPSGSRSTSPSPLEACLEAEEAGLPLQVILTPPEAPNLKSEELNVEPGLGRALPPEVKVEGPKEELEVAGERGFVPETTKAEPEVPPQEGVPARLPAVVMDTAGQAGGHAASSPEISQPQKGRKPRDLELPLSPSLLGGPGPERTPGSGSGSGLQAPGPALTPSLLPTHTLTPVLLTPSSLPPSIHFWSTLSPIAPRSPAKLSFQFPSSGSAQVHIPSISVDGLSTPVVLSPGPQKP
Put shortly: as §1

The target in experiment [3] is T3, GABPA (Homo sapiens, UniProt Q06546 1-454).
T3 sequence: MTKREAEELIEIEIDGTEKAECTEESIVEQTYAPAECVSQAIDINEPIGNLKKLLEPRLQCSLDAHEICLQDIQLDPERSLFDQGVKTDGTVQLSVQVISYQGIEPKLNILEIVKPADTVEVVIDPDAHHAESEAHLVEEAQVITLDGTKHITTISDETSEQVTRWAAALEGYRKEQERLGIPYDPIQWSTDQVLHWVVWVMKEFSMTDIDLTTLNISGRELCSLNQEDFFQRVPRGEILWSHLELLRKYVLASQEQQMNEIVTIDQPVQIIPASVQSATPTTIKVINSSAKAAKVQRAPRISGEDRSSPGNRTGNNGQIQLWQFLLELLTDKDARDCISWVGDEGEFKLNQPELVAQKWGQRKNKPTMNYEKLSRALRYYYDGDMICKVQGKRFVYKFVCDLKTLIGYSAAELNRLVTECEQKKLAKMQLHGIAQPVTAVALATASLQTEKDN
The gist of the method:
as §1

The target in experiment [4] is T4, ERG (Homo sapiens, UniProt P11308 1-479).
T4 sequence: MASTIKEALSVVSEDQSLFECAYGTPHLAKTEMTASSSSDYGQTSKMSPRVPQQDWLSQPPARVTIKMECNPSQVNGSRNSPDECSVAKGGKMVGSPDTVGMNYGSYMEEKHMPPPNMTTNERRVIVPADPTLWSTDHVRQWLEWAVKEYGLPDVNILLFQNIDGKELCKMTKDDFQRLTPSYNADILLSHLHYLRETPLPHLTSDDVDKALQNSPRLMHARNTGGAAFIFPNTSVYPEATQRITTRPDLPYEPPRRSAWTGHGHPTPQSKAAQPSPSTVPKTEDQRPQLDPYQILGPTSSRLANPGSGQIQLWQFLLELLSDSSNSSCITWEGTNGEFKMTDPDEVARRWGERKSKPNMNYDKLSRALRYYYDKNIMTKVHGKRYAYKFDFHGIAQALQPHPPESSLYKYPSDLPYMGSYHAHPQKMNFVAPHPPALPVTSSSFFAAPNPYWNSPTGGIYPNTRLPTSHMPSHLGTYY
The gist of the method: as §1

Experiment [5] addresses ELF1 (Homo sapiens, UniProt P32519 1-619). Put shortly: as §1
Experiment [6] deals with T5, EHF (Homo sapiens, UniProt Q9NZC4 1-300).
T5 sequence: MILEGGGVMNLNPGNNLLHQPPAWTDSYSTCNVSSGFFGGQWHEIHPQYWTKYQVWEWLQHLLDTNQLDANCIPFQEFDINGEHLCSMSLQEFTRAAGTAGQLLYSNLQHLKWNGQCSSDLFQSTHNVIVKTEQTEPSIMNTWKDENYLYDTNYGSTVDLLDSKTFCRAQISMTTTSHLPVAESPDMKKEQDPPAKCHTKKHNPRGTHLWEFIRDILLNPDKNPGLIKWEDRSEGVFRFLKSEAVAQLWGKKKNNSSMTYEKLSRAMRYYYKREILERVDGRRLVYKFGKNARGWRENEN
Put shortly: as §1

In experiment [7] the target is SPI1 (Homo sapiens, UniProt P17947 1-270). The gist of the method:
as §1

Experiment [8] deals with SPIB (Homo sapiens, UniProt Q01892 1-262). The gist of the method:
as §1

The target of experiment [9] is T6, ELK3 (Homo sapiens, UniProt P41970 1-407).
T6 sequence: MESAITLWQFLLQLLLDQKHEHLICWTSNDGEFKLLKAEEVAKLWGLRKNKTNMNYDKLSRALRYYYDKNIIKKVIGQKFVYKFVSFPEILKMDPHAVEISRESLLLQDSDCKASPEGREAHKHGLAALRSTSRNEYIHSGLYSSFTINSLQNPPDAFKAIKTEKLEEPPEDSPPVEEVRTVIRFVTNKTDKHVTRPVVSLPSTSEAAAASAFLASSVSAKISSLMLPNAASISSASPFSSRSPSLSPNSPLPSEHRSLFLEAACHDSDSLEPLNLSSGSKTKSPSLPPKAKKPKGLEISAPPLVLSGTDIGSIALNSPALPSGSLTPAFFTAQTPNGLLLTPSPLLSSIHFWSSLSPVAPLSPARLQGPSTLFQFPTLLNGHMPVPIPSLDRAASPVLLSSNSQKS
The gist of the method:
as §1

ELF1, sequence (P32519 whole entry): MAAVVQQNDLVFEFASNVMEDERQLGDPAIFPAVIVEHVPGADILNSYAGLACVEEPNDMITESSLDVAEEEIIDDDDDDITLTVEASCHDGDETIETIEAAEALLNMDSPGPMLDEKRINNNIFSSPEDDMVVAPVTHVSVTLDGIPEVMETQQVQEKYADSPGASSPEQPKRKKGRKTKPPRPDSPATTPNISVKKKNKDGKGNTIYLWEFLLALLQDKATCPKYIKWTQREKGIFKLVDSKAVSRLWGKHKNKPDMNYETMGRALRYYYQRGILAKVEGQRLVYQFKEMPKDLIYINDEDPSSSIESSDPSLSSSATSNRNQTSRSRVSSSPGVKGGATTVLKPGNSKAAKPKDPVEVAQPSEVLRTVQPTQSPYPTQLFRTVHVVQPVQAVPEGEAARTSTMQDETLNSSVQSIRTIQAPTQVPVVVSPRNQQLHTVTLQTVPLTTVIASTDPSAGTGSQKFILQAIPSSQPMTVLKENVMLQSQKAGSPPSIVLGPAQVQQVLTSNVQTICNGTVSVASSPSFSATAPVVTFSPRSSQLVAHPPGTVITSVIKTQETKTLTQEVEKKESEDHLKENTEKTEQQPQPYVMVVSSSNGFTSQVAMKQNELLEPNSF
SPIB, sequence (Q01892 whole entry): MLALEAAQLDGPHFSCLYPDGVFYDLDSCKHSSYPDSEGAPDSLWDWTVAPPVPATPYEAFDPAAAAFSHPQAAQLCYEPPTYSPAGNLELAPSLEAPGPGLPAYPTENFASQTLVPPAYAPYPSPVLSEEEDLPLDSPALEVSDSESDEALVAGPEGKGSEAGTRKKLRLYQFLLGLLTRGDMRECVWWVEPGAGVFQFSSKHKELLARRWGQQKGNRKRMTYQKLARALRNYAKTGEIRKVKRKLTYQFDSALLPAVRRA

Turning to CTCCGG, the binding signal was 1.45 fold enrichment (6-mer frequency, TF over GST control) in [1]; 1.58 fold enrichment (6-mer frequency, TF over GST control) in experiment [2]; 1.68 fold enrichment (6-mer frequency, TF over GST control) in [3]; 1.64 fold enrichment (6-mer frequency, TF over GST control) in experiment [4]; 1.52 fold enrichment (6-mer frequency, TF over GST control) in experiment [5]; 1.58 fold enrichment (6-mer frequency, TF over GST control) in experiment [6]. The binding signal was 1.43 fold enrichment (6-mer frequency, TF over GST control) in experiment [7]; 1.54 fold enrichment (6-mer frequency, TF over GST control) in experiment [8]; 1.6 fold enrichment (6-mer frequency, TF over GST control) in experiment [9].

For CAATCC, the binding signal in [1] was 1.17 fold enrichment (6-mer frequency, TF over GST control); in experiment [2], 1.19 fold enrichment (6-mer frequency, TF over GST control); in experiment [3], 1.26 fold enrichment (6-mer frequency, TF over GST control); in experiment [4], 1.24 fold enrichment (6-mer frequency, TF over GST control); in experiment [5], 1.22 fold enrichment (6-mer frequency, TF over GST control); in experiment [6], 1.07 fold enrichment (6-mer frequency, TF over GST control). Further, the binding signal in experiment [7] was 1.12 fold enrichment (6-mer frequency, TF over GST control); in [8], 1.2 fold enrichment (6-mer frequency, TF over GST control); in experiment [9] it was 1.08 fold enrichment (6-mer frequency, TF over GST control).

Consider TGTCTT, for which the binding signal was 1.29 fold enrichment (6-mer frequency, TF over GST control) in [1]; 1.2 fold enrichment (6-mer frequency, TF over GST control) in experiment [2]; 1.38 fold enrichment (6-mer frequency, TF over GST control) in experiment [3]; 1.34 fold enrichment (6-mer frequency, TF over GST control) in experiment [4]; 1.35 fold enrichment (6-mer frequency, TF over GST control) in experiment [5]; 1.31 fold enrichment (6-mer frequency, TF over GST control) in [6]. In addition, the binding signal in experiment [7] was 1.2 fold enrichment (6-mer frequency, TF over GST control); in experiment [8], 1.26 fold enrichment (6-mer frequency, TF over GST control); in experiment [9] it was 1.38 fold enrichment (6-mer frequency, TF over GST control).

Regarding CCTCCA, the binding signal was 1.37 fold enrichment (6-mer frequency, TF over GST control) in experiment [1]; 1.5 fold enrichment (6-mer frequency, TF over GST control) in experiment [2]; 1.23 fold enrichment (6-mer frequency, TF over GST control) in experiment [3]; 1.38 fold enrichment (6-mer frequency, TF over GST control) in experiment [4]; 1.37 fold enrichment (6-mer frequency, TF over GST control) in experiment [5]; 1.33 fold enrichment (6-mer frequency, TF over GST control) in experiment [6]. Besides, the binding signal is 1.28 fold enrichment (6-mer frequency, TF over GST control) in experiment [7]; 1.3 fold enrichment (6-mer frequency, TF over GST control) in experiment [8]; 1.37 fold enrichment (6-mer frequency, TF over GST control) in experiment [9].

For the sequence AAAGCA, the binding signal in [1] is 1.01 fold enrichment (6-mer frequency, TF over GST control); in experiment [2], 1.04 fold enrichment (6-mer frequency, TF over GST control); in experiment [3] it was 1.15 fold enrichment (6-mer frequency, TF over GST control); in experiment [4], 1.09 fold enrichment (6-mer frequency, TF over GST control); in experiment [5] it was 1.04 fold enrichment (6-mer frequency, TF over GST control); in experiment [6] it was 1.02 fold enrichment (6-mer frequency, TF over GST control). Also, the binding signal in experiment [7] is 1.1 fold enrichment (6-mer frequency, TF over GST control); in experiment [8], 1.08 fold enrichment (6-mer frequency, TF over GST control); in experiment [9] it was 1.05 fold enrichment (6-mer frequency, TF over GST control).

Take ACTTTT: the binding signal is 1.43 fold enrichment (6-mer frequency, TF over GST control) in [1]; 1.32 fold enrichment (6-mer frequency, TF over GST control) in [2]; 1.34 fold enrichment (6-mer frequency, TF over GST control) in experiment [3]; 1.21 fold enrichment (6-mer frequency, TF over GST control) in experiment [4]; 1.21 fold enrichment (6-mer frequency, TF over GST control) in [5]; 1.21 fold enrichment (6-mer frequency, TF over GST control) in [6]. Moreover, the binding signal is 1.26 fold enrichment (6-mer frequency, TF over GST control) in experiment [7]; 1.34 fold enrichment (6-mer frequency, TF over GST control) in experiment [8]; 1.14 fold enrichment (6-mer frequency, TF over GST control) in experiment [9].

For the sequence GAAATA, the binding signal in experiment [1] is 1.45 fold enrichment (6-mer frequency, TF over GST control); in experiment [2], 1.42 fold enrichment (6-mer frequency, TF over GST control); in experiment [3] it was 1.48 fold enrichment (6-mer frequency, TF over GST control); in experiment [4], 1.61 fold enrichment (6-mer frequency, TF over GST control); in experiment [5], 1.45 fold enrichment (6-mer frequency, TF over GST control); in experiment [6] it was 1.64 fold enrichment (6-mer frequency, TF over GST control). The binding signal was 1.49 fold enrichment (6-mer frequency, TF over GST control) in [7]; 1.54 fold enrichment (6-mer frequency, TF over GST control) in [8]; 1.5 fold enrichment (6-mer frequency, TF over GST control) in experiment [9].

In the case of TGCTAG, the binding signal was 1.11 fold enrichment (6-mer frequency, TF over GST control) in experiment [1]; 1.08 fold enrichment (6-mer frequency, TF over GST control) in experiment [2]; 1.08 fold enrichment (6-mer frequency, TF over GST control) in experiment [3]; 1.11 fold enrichment (6-mer frequency, TF over GST control) in experiment [4]; 1.16 fold enrichment (6-mer frequency, TF over GST control) in experiment [5]; 1.1 fold enrichment (6-mer frequency, TF over GST control) in experiment [6]. In addition, the binding signal is 1.2 fold enrichment (6-mer frequency, TF over GST control) in [7]; 1.19 fold enrichment (6-mer frequency, TF over GST control) in experiment [8]; 1.03 fold enrichment (6-mer frequency, TF over GST control) in experiment [9].
